# Assay results: the supplement of paper PMC12282887
# ± gives the standard deviation of the averaged measurements.
# Columns and labels:
# Assay in all cases: promoter activity interaction Z-score (Lux/OD deviation from empty-vector control); higher = stronger promoter induction by the compound
# [1] = system: E. coli BW25113 acrABp lux reporter
# How it was run: (§1)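 E. coli BW25113, as wild type or one of three single-gene deletion strains, carried low-copy luxCDABE promoter reporters and grew in 40 µl LB Lennox in 384-well plates at 37°C, with OD600 and luminescence read every 30 min for 12 h. Each compound was run at four 1:2 dilutions in biological duplicates, integration spanned 0–8 h for wild type and 1–9 h for deletion strains, and wells under 10% of the median growth value were dropped. The score is the Z-transformed residual of growth-normalised luminescence fitted against a control.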
# [2] = system: E. coli BW25113 marRABp lux reporter
# How it was run: as §1
# [3] = system: E. coli BW25113 micFp lux reporter
# How it was run: as §1
# [4] = system: E. coli BW25113 ompFp lux reporter
# How it was run: as §1
# [5] = system: E. coli BW25113 robp lux reporter
# How it was run: as §1
# [6] = system: E. coli BW25113 soxSp lux reporter
# How it was run: as §1
# [7] = system: E. coli BW25113 tolCp lux reporter
# How it was run: as §1
# [8] = 11.4 µg/ml, genetic background: wild type
# [9] = 11.4 µg/ml, genetic background: ΔmarA
# [10] = 11.4 µg/ml, genetic background: Δrob
# [11] = 11.4 µg/ml, genetic background: ΔsoxS
# [12] = 22.8 µg/ml, genetic background: wild type
# [13] = 22.8 µg/ml, genetic background: ΔmarA
# [14] = 22.8 µg/ml, genetic background: Δrob
# [15] = 22.8 µg/ml, genetic background: ΔsoxS
# [16] = 45.5 µg/ml, genetic background: wild type
# [17] = 45.5 µg/ml, genetic background: ΔmarA
# [18] = 45.5 µg/ml, genetic background: Δrob
# [19] = 45.5 µg/ml, genetic background: ΔsoxS
# [20] = 91.1 µg/ml, genetic background: wild type
# [21] = 91.1 µg/ml, genetic background: ΔmarA
# [22] = 91.1 µg/ml, genetic background: Δrob
# [23] = 91.1 µg/ml, genetic background: ΔsoxS
smiles,measurement,setting,value
Cn1c(=O)[nH]c2[nH]c(=O)[nH]c2c1=O [1-Methyluric acid],promoter activity interaction Z-score,[1]; [8],-0.104 ± 0.078
same,promoter activity interaction Z-score,[1]; [9],0.564 ± 0.66
same,promoter activity interaction Z-score,[1]; [10],-0.212 ± 0.12
same,promoter activity interaction Z-score,[1]; [11],0.297 ± 0.53
same,promoter activity interaction Z-score,[1]; [12],0.00584 ± 0.0026
same,promoter activity interaction Z-score,[1]; [13],0.938 ± 0.94
same,promoter activity interaction Z-score,[1]; [14],-0.286 ± 0.35
same,promoter activity interaction Z-score,[1]; [15],0.0572 ± 0.41
same,promoter activity interaction Z-score,[1]; [16],-0.247 ± 0.3
same,promoter activity interaction Z-score,[1]; [17],-0.354 ± 0.38
same,promoter activity interaction Z-score,[1]; [18],-0.533 ± 0.26
same,promoter activity interaction Z-score,[1]; [19],0.207 ± 0.88
same,promoter activity interaction Z-score,[1]; [20],-0.104 ± 0.14
same,promoter activity interaction Z-score,[1]; [21],0.464 ± 0.1
same,promoter activity interaction Z-score,[1]; [22],-0.246 ± 0.046
same,promoter activity interaction Z-score,[1]; [23],0.186 ± 0.74
same,promoter activity interaction Z-score,[2]; [8],0.0849 ± 0.054
same,promoter activity interaction Z-score,[2]; [9],-0.0996 ± 0.1
same,promoter activity interaction Z-score,[2]; [10],-0.0237 ± 0.035
same,promoter activity interaction Z-score,[2]; [11],-0.145 ± 0.068
same,promoter activity interaction Z-score,[2]; [12],-0.0689 ± 0.41
same,promoter activity interaction Z-score,[2]; [13],-0.0515 ± 0.28
same,promoter activity interaction Z-score,[2]; [14],-0.217 ± 0.19
same,promoter activity interaction Z-score,[2]; [15],-0.242 ± 0.1
same,promoter activity interaction Z-score,[2]; [16],-0.206 ± 0.59
same,promoter activity interaction Z-score,[2]; [17],-0.417 ± 0.023
same,promoter activity interaction Z-score,[2]; [18],-0.419 ± 0.29
same,promoter activity interaction Z-score,[2]; [19],-0.415 ± 0.043
same,promoter activity interaction Z-score,[2]; [20],-0.367 ± 0.052
same,promoter activity interaction Z-score,[2]; [21],0.16 ± 0.19
same,promoter activity interaction Z-score,[2]; [22],-0.423 ± 0.058
same,promoter activity interaction Z-score,[2]; [23],-0.211 ± 0.17
same,promoter activity interaction Z-score,[3]; [8],-0.0236 ± 0.39
same,promoter activity interaction Z-score,[3]; [9],0.118 ± 0.021
same,promoter activity interaction Z-score,[3]; [10],0.0501 ± 0.18
same,promoter activity interaction Z-score,[3]; [11],0.153 ± 0.11
same,promoter activity interaction Z-score,[3]; [12],0.0921 ± 0.34
same,promoter activity interaction Z-score,[3]; [13],0.0777 ± 0.13
same,promoter activity interaction Z-score,[3]; [14],0.162 ± 0.1
same,promoter activity interaction Z-score,[3]; [15],-0.0599 ± 0.019
same,promoter activity interaction Z-score,[3]; [16],-0.0797 ± 0.0059
same,promoter activity interaction Z-score,[3]; [17],0.0715 ± 0.14
same,promoter activity interaction Z-score,[3]; [18],-0.119 ± 0.051
same,promoter activity interaction Z-score,[3]; [19],0.323 ± 0.18
same,promoter activity interaction Z-score,[3]; [20],-0.191 ± 0.057
same,promoter activity interaction Z-score,[3]; [21],0.0296 ± 0.15
same,promoter activity interaction Z-score,[3]; [22],-0.0667 ± 0.089
same,promoter activity interaction Z-score,[3]; [23],0.409 ± 0.52
same,promoter activity interaction Z-score,[4]; [8],0.326 ± 0.31
same,promoter activity interaction Z-score,[4]; [9],0.693 ± 0.12
same,promoter activity interaction Z-score,[4]; [10],0.46 ± 0.48
same,promoter activity interaction Z-score,[4]; [11],0.431 ± 0.45
same,promoter activity interaction Z-score,[4]; [12],0.321 ± 0.41
same,promoter activity interaction Z-score,[4]; [13],0.558 ± 0.49
same,promoter activity interaction Z-score,[4]; [14],0.739 ± 0.54
same,promoter activity interaction Z-score,[4]; [15],0.326 ± 0.25
same,promoter activity interaction Z-score,[4]; [16],-0.32 ± 0.069
same,promoter activity interaction Z-score,[4]; [17],0.0147 ± 0.41
same,promoter activity interaction Z-score,[4]; [18],-1.23 ± 0.62
same,promoter activity interaction Z-score,[4]; [19],-0.438 ± 0.48
same,promoter activity interaction Z-score,[4]; [20],0.135 ± 0.01
same,promoter activity interaction Z-score,[4]; [21],0.619 ± 0.048
same,promoter activity interaction Z-score,[4]; [22],-0.101 ± 0.29
same,promoter activity interaction Z-score,[4]; [23],0.374 ± 1.1
same,promoter activity interaction Z-score,[5]; [8],-0.269 ± 0.61
same,promoter activity interaction Z-score,[5]; [9],0.351 ± 0.24
same,promoter activity interaction Z-score,[5]; [10],0.112 ± 0.039
same,promoter activity interaction Z-score,[5]; [11],0.0211 ± 0.46
same,promoter activity interaction Z-score,[5]; [12],0.161 ± 0.081
same,promoter activity interaction Z-score,[5]; [13],0.493 ± 0.4
same,promoter activity interaction Z-score,[5]; [14],0.0711 ± 0.33
same,promoter activity interaction Z-score,[5]; [15],-0.912 ± 0.1
same,promoter activity interaction Z-score,[5]; [16],-0.286 ± 0.13
same,promoter activity interaction Z-score,[5]; [17],-0.426 ± 0.29
same,promoter activity interaction Z-score,[5]; [18],-1.18 ± 0.44
same,promoter activity interaction Z-score,[5]; [19],-0.966 ± 0.2
same,promoter activity interaction Z-score,[5]; [20],0.057 ± 0.46
same,promoter activity interaction Z-score,[5]; [21],0.0892 ± 0.25
same,promoter activity interaction Z-score,[5]; [22],-0.403 ± 0.09
same,promoter activity interaction Z-score,[5]; [23],-0.691 ± 0.56
same,promoter activity interaction Z-score,[6]; [8],0.261 ± 0.1
same,promoter activity interaction Z-score,[6]; [9],0.522 ± 0.037
same,promoter activity interaction Z-score,[6]; [10],0.347 ± 0.19
same,promoter activity interaction Z-score,[6]; [11],0.264 ± 0.44
same,promoter activity interaction Z-score,[6]; [12],0.256 ± 0.0038
same,promoter activity interaction Z-score,[6]; [13],0.598 ± 0.099
same,promoter activity interaction Z-score,[6]; [14],0.475 ± 0.19
same,promoter activity interaction Z-score,[6]; [15],0.221 ± 0.36
same,promoter activity interaction Z-score,[6]; [16],0.22 ± 0.037
same,promoter activity interaction Z-score,[6]; [17],0.334 ± 0.14
same,promoter activity interaction Z-score,[6]; [18],0.132 ± 0.069
same,promoter activity interaction Z-score,[6]; [19],-0.0814 ± 0.51
same,promoter activity interaction Z-score,[6]; [20],0.104 ± 0.3
same,promoter activity interaction Z-score,[6]; [21],0.366 ± 0.082
same,promoter activity interaction Z-score,[6]; [22],0.122 ± 0.097
same,promoter activity interaction Z-score,[6]; [23],0.0852 ± 0.84
same,promoter activity interaction Z-score,[7]; [8],-0.101 ± 0.82
same,promoter activity interaction Z-score,[7]; [9],0.236 ± 0.64
same,promoter activity interaction Z-score,[7]; [10],0.123 ± 0.14
same,promoter activity interaction Z-score,[7]; [11],0.273 ± 0.67
same,promoter activity interaction Z-score,[7]; [12],0.46 ± 0.55
same,promoter activity interaction Z-score,[7]; [13],0.0925 ± 0.54
same,promoter activity interaction Z-score,[7]; [14],1.34 ± 1.4
same,promoter activity interaction Z-score,[7]; [15],-0.689 ± 1
same,promoter activity interaction Z-score,[7]; [16],0.324 ± 0.25
same,promoter activity interaction Z-score,[7]; [17],0.169 ± 0.61
same,promoter activity interaction Z-score,[7]; [18],-0.992 ± 0.65
same,promoter activity interaction Z-score,[7]; [19],0.413 ± 0.89
same,promoter activity interaction Z-score,[7]; [20],0.769 ± 0.93
same,promoter activity interaction Z-score,[7]; [21],0.232 ± 0.41
same,promoter activity interaction Z-score,[7]; [22],0.664 ± 0.066
same,promoter activity interaction Z-score,[7]; [23],0.553 ± 0.38
